In PubChem BioAssay AID624256 (NMMLSC, 2012) one finds GFP+ MAC1+ double positive, outcome and normalized GFP-positive differentiation data, which are given here for 42 compounds.

Out of some 360,000 compounds screened, about 3,700 (1%) were called active. Roughly 2% stayed inconclusive and do not appear here.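 Rule for the calls: active = normalized GFP-positive differentiation at or above the plate's own cutoff, the solvent-only control mean plus 3 SD; inconclusive = no clear call, values can overlap the other calls; inactive = the rest.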 The full list was thinned out, with actives kept by preference.

This assay can be described thus: induction of myeloid progenitor differentiation, primary screen, cell-based, flow cytometry, MLPCN library (AID 624256).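 For GFP+ MAC1+ double positive: cells exposed to compound for four days before flow analysis.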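 For normalized GFP-positive differentiation: cells exposed to compound for four days before flow analysis; 0% = DMSO wells and 100% = fulvestrant positive control at 5 µM.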 The conditions noted are these: ER-HoxA9 myeloid progenitors, lysozyme-GFP differentiation, at 10 µM; GFP+ MAC1+ double positive: measured here: differentiation confirmed by MAC1 staining, stronger effect = higher value; normalized GFP-positive differentiation: stronger effect = higher value.
`Cc1nc2c(OCc3ccc(Cl)cc3Cl)cccn2c1N(C)CC1CC1`: the GFP+ MAC1+ double positive was 0.6% and the compound was called inactive.

`Nc1c(C(=O)c2cccs2)sc2nsc(SCCN3CCCCC3)c12`: the GFP+ MAC1+ double positive was determined as 6% and the normalized GFP-positive differentiation was 344% (active).

Take `C=CCn1c2c(c3ccccc31)CCC2`: the GFP+ MAC1+ double positive was determined as 1.4% and the call was inactive.

Take `O=C(NCC1CCCCC1)NCC1CCCCC1`: the GFP+ MAC1+ double positive came out at 5.3% and the normalized GFP-positive differentiation is 9.67% (active).

Regarding `C=CCNc1nc(N)c([N+](=O)[O-])c(NC2CCCCC2)n1`, the GFP+ MAC1+ double positive is 1% and the result was inactive.

Consider `Cc1[nH]c2ccccc2c1C(=O)c1cc([C@H](NC(=O)OC(C)(C)C)C(C)C)sc1N`, for which the GFP+ MAC1+ double positive was determined as 1% and the result was inactive.

Take `CCOC(=O)C(C(=O)c1ccccc1)C(c1ccccc1)c1nccc2ccccc12` (centres undefined): the GFP+ MAC1+ double positive amounted to 0.2% and the compound was called inactive.

`CC(C)c1nc(SCC(=O)Nc2cccc(C(=O)O)c2)c2c3c(sc2n1)CCCC3`: the GFP+ MAC1+ double positive was 1.4% and the outcome was inactive.

For `Cc1[nH]c(=O)c(C(=O)/C=C/c2ccccc2)c2c1CCCC2`, the GFP+ MAC1+ double positive was determined as 10.9% and the normalized GFP-positive differentiation is 31.7% (active).

Consider `Cc1ccc(-c2c(N)nc3ncccn23)cc1`, for which the GFP+ MAC1+ double positive is 1.5% and the outcome was inactive.

As to `CC(C)NC(=O)N1Cc2cc(C(=O)NCC(F)(F)F)nc(-c3cccc(-c4cc5ccccc5o4)c3)c2[C@@H]1CCO`, the GFP+ MAC1+ double positive was 1.5% and the compound was called inactive.

Turning to `Cc1ccc(C)c(S(=O)(=O)N2CCN(c3ncnc4sccc34)CC2)c1`, the GFP+ MAC1+ double positive worked out at 2.8% and the normalized GFP-positive differentiation was 41.1% (active).

On to `COC(=O)c1ccc2nc(-c3ccc(F)cc3)c(Cc3ccc(C)cc3)n2c1`, for which the GFP+ MAC1+ double positive came out at 0.7% and the result was inactive.

As to `CN(C(=O)CN1CCN(c2cc(-c3ccc(OCc4ccccc4)cc3)ncn2)CC1)c1ccccc1`, the GFP+ MAC1+ double positive is 1.4% and the compound was classed as inactive.

Turning to `CNc1nc2c(C)cccn2c(=O)c1C=Nc1ccc(OC)cc1`, the GFP+ MAC1+ double positive stood at 0.6% and the outcome was inactive.

Take `CN1OC[C@@H]2CN(C(=O)c3cccnc3)[C@H](c3ccc(N4CCCCC4)cc3)C[C@@H]21`: the GFP+ MAC1+ double positive is 1.2% and the outcome was inactive.

In the case of `COc1cc2[nH]c(O)c(C=O)c2cc1OC`, the GFP+ MAC1+ double positive turned out to be 0.7% and the compound was classed as inactive.

Consider `O=[N+]([O-])c1ccc(CN2CC(N3CC=CC3)CS2(=O)=O)cc1` (centres undefined), for which the GFP+ MAC1+ double positive was 0.8% and the result was inactive.

Turning to `COC(=O)C[C@H]1C=C[C@@H](NS(=O)(=O)c2ccc(C)cc2)[C@@H](CO)O1`, the GFP+ MAC1+ double positive stood at 2.1% and the compound was called inactive.

Take `O=C(OC1CC2CC1[C@H]1CCCCN1C2=O)N1CCOCC1` (some centres undefined): the GFP+ MAC1+ double positive amounted to 0.9% and the call was inactive.

`CC(=O)C[C@@H]1OC[C@H](C)N1S(=O)(=O)c1ccc(C)cc1`: the GFP+ MAC1+ double positive came to 3% and the outcome was inactive.

Consider `Cc1ccc(F)c(S(=O)(=O)NC(=O)C2(C)CCN2C(=O)c2ccco2)c1` (centres undefined), for which the GFP+ MAC1+ double positive amounted to 0.9% and the outcome was inactive.

As for `O=C(Nc1cccc2ccccc12)c1[nH]c(-c2ccccc2)c2c1C(=O)N(C1CC1)C2=O`, the GFP+ MAC1+ double positive amounted to 1.2% and the compound was classed as inactive.

In the case of `COC(=O)[C@@]12C[C@@H](CC(=O)NCc3cccc(C(F)(F)F)c3)C(=O)N(Cc3ccco3)C1=CCC(C)(C)C2`, the GFP+ MAC1+ double positive is 3.5% and the compound was classed as inactive.

As for `CCOC(=O)c1c(-c2cccc(C)c2)csc1NC(=O)c1c(-c2ccccc2)noc1C`, the GFP+ MAC1+ double positive worked out at 15.3% and the normalized GFP-positive differentiation was 89% (active).

`COc1ccccc1CNC(=O)C1CCN(c2nc3ccccc3o2)CC1`: the GFP+ MAC1+ double positive stood at 4.6% and the normalized GFP-positive differentiation was 9.06% (active).

With `CCCCn1c(N)c(N(CC)C(=O)c2ccc(N(C)S(=O)(=O)c3ccc(C)cc3)cc2)c(=O)[nH]c1=O`, the GFP+ MAC1+ double positive is 1.1% and the compound was classed as inactive.

Take `Nc1nc2c(ncn2[C@@H]2O[C@H](CNS(=O)(=O)N3CCc4ccccc4C3)[C@@H](O)[C@H]2O)c(=O)[nH]1`: the GFP+ MAC1+ double positive turned out to be 0.7% and the compound was classed as inactive.

For `CC(C)(C)C1C/C(=C/c2ccco2)C(=O)/C(=C/c2ccco2)C1` (centres undefined), the GFP+ MAC1+ double positive came to 0.5% and the normalized GFP-positive differentiation is 92.8% (active).

With `Cc1ccc(Oc2nc3ccccc3n3c(C)nnc23)cc1`, the GFP+ MAC1+ double positive came out at 5.3% and the call was inactive.

For the compound `O=C1NC[C@H](CCCCN2C[C@H](Cc3ccccc3)N(Cc3ccccc3)C(=O)C2=O)N(CCc2ccc(O)cc2)C1=O`, the GFP+ MAC1+ double positive was found to be 1% and the result was inactive.

As for `COc1ccc(C(O)C(O)(C(=O)OC(C)C)c2ccc(C)cc2)cc1` (centres undefined), the GFP+ MAC1+ double positive is 2.5% and the compound was classed as inactive.

Consider `CCCCCc1c(-c2cccc(Br)c2)ncn1CCc1ccccc1OC`, for which the GFP+ MAC1+ double positive stood at 1% and the result was inactive.

On to `Cc1ccc2cc(CN(c3ccc(C)c(C)c3)S(C)(=O)=O)c(=O)[nH]c2c1`, for which the GFP+ MAC1+ double positive is 0.3% and the compound was classed as inactive.

In the case of `COC(=O)C(C)NC(=O)COc1ccc2ccccc2c1` (centres undefined), the GFP+ MAC1+ double positive was 1.3% and the result was inactive.

Turning to `Cn1nc(C(F)(F)F)c2cc(C(=O)N3CCOCC3)sc21`, the GFP+ MAC1+ double positive worked out at 0.1% and the outcome was inactive.

In the case of `CC1(C(=O)Nc2ccc3c(c2)OCCO3)CSCC(=O)N1CCOc1ccccc1` (centres undefined), the GFP+ MAC1+ double positive worked out at 3.3% and the call was inactive.

`CC(C)(C)NC(=O)NC(=O)COC(=O)CCC1CCCCC1`: the GFP+ MAC1+ double positive was 0.5% and the outcome was inactive.

On to `CC(C)(C)OC(=O)CNC(=O)c1[nH]cnc1C(=O)N[C@@H](Cc1ccccc1)C(=O)OCc1ccccc1`, for which the GFP+ MAC1+ double positive was 10% and the normalized GFP-positive differentiation was 21.4% (active).

For `CC(=O)N(CCCN(C)C)c1nc2ccc(C)cc2s1`, the GFP+ MAC1+ double positive was 0.6% and the normalized GFP-positive differentiation is 33.5% (active).

`Cc1cccn2c(=O)c(C=O)c(Nc3ccc(S(N)(=O)=O)cc3)nc12`: the GFP+ MAC1+ double positive came out at 0.8% and the compound was called inactive.

Turning to `Cc1ccc(Nc2ccccc2N)cc1`, the GFP+ MAC1+ double positive is 0.6% and the normalized GFP-positive differentiation was 231% (active).
